Data as given in the supplement of paper PMC8728848.
The entries come from a sample that favours the strongest signals as a whole.

Tests used:
Assay in all cases: glycan array binding signal (z-score within array); higher = stronger binding
Conditions in all cases: glycan notation: IUPAC condensed, linker removed
[1] = biological target: Fuc(a1-2)Gal(b1-3)GlcNAc(b1-2)Man(a1-3)[Fuc(a1-2)Gal(b1-3)GlcNAc(b1-2)Man(a1-6)]Man(b1-4)GlcNAc(b1-4)GlcNAc
Procedure, shortened: (§1)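 Glycan array data were curated from 3228 arrays in the Consortium for Functional Glycomics database and kept only where the protein sequence was available. Glycan names were converted to IUPAC-condensed notation, and columns mapping to the same glycan were averaged. The binding signal is a within-array Z-score, averaged across arrays of the same protein sequence at different concentrations or buffers and across linkers. Negative Z-scores can be read as non-binding.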

[2] = biological target: Fuc(a1-2)Gal(b1-3)GlcNAc(b1-3)GalNAc
Procedure, shortened: as §1

[3] = biological target: Fuc(a1-2)Gal(b1-3)GlcNAc(b1-3)[Fuc(a1-2)Gal(b1-3)GlcNAc(b1-6)]GalNAc
Procedure, shortened: as §1

[4] = biological target: Fuc(a1-2)Gal(b1-3)GlcNAc6S
Procedure, shortened: as §1

[5] = biological target: Fuc(a1-2)Gal(b1-4)GlcNAc(b1-2)Man
Procedure, shortened: as §1

[6] = biological target: Fuc(a1-2)[Gal(a1-3)]Gal(b1-3)GlcNAc(b1-2)Man(a1-3)[Fuc(a1-2)[Gal(a1-3)]Gal(b1-3)GlcNAc(b1-2)Man(a1-6)]Man(b1-4)GlcNAc(b1-4)[Fuc(a1-6)]GlcNAc
Procedure, shortened: as §1

[7] = biological target: Fuc(a1-2)[Gal(a1-3)]Gal(b1-4)GlcNAc(b1-2)Man(a1-3)[Fuc(a1-2)[Gal(a1-3)]Gal(b1-4)GlcNAc(b1-2)Man(a1-6)]Man(b1-4)GlcNAc(b1-4)GlcNAc
Procedure, shortened: as §1

[8] = biological target: Fuc(a1-2)[Gal(a1-3)]Gal(b1-4)GlcNAc(b1-2)Man(a1-3)[Fuc(a1-2)[Gal(a1-3)]Gal(b1-4)GlcNAc(b1-2)Man(a1-6)]Man(b1-4)GlcNAc(b1-4)[Fuc(a1-6)]GlcNAc
Procedure, shortened: as §1

[9] = biological target: Fuc(a1-2)[GalNAc(a1-3)]Gal(b1-3)GlcNAc(b1-6)GalNAc
Procedure, shortened: as §1

[10] = biological target: Fuc(a1-2)[GalNAc(a1-3)]Gal(b1-4)[Fuc(a1-3)]GlcNAc(b1-3)GalNAc
Procedure, shortened: as §1

[11] = biological target: Fuc(a1-3)[Gal(b1-4)]GlcNAc(b1-6)[Gal(b1-3)GlcNAc(b1-3)]Gal(b1-4)Glc
Procedure, shortened: as §1

[12] = biological target: Fuc(a1-3)[Gal3S(b1-4)]Glc
Procedure, shortened: as §1

[13] = biological target: Fuc(a1-3)[GalNAc(b1-4)]GlcNAc
Procedure, shortened: as §1

Fuc(a1-4)GlcNAc = biological target: Fuc(a1-4)GlcNAc
Procedure, shortened: as §1

[14] = biological target: Gal(a1-3)Gal(b1-3)GlcNAc(b1-2)Man
Procedure, shortened: as §1

Gal(a1-3)GalNAc = biological target: Gal(a1-3)GalNAc
Procedure, shortened: as §1

Gal(a1-4)GlcNAc = biological target: Gal(a1-4)GlcNAc
Procedure, shortened: as §1

Gal(b1-2)Gal = biological target: Gal(b1-2)Gal
Procedure, shortened: as §1

[15] = biological target: Gal(b1-3)GlcNAc(b1-2)Man(a1-3)[Gal(b1-3)GlcNAc(b1-2)Man(a1-6)]Man(b1-4)GlcNAc(b1-4)GlcNAc
Procedure, shortened: as §1

[16] = biological target: Gal(b1-3)GlcNAc(b1-2)Man(a1-3)[Gal(b1-3)GlcNAc(b1-2)Man(a1-6)]Man(b1-4)GlcNAc(b1-4)[Fuc(a1-6)]GlcNAc
Procedure, shortened: as §1

[17] = biological target: Gal(b1-3)GlcNAc(b1-3)Gal(b1-4)[Fuc(a1-3)]GlcNAc
Procedure, shortened: as §1

[18] = biological target: Gal(b1-3)GlcNAc(b1-6)[Gal(b1-3)]GalNAc
Procedure, shortened: as §1

Gal(b1-4)Glc6S = biological target: Gal(b1-4)Glc6S
Procedure, shortened: as §1

Gal(b1-4)GlcNAc(b1-2)Man = biological target: Gal(b1-4)GlcNAc(b1-2)Man
Procedure, shortened: as §1

[19] = biological target: Gal(b1-4)GlcNAc(b1-2)Man(a1-3)Man(b1-4)GlcNAc(b1-4)GlcNAc
Procedure, shortened: as §1

[20] = biological target: Gal(b1-4)GlcNAc(b1-2)[Gal(b1-4)GlcNAc(b1-4)]Man(a1-3)[Gal(b1-4)GlcNAc(b1-2)[Gal(b1-4)GlcNAc(b1-6)]Man(a1-6)]Man(b1-4)GlcNAc(b1-4)GlcNAc
Procedure, shortened: as §1

[21] = biological target: Gal(b1-4)GlcNAc(b1-3)Gal(b1-4)GlcNAc(b1-2)Man(a1-3)[Gal(b1-4)GlcNAc(b1-3)Gal(b1-4)GlcNAc(b1-2)Man(a1-6)]Man(b1-4)GlcNAc(b1-4)[Fuc(a1-6)]GlcNAc
Procedure, shortened: as §1

[22] = biological target: Gal(b1-4)GlcNAc(b1-3)Gal(b1-4)GlcNAc(b1-3)Gal(b1-4)GlcNAc(b1-2)Man(a1-3)[Gal(b1-4)GlcNAc(b1-3)Gal(b1-4)GlcNAc(b1-3)Gal(b1-4)GlcNAc(b1-2)Man(a1-6)]Man(b1-4)GlcNAc(b1-4)[Fuc(a1-6)]GlcNAc
Procedure, shortened: as §1

[23] = biological target: GalNAc(b1-3)Gal(a1-4)Gal(b1-4)GlcNAc(b1-3)Gal(b1-4)Glc
Procedure, shortened: as §1

GalNAc(b1-4)GlcNAc6S = biological target: GalNAc(b1-4)GlcNAc6S
Procedure, shortened: as §1

GlcA(b1-6)Gal = biological target: GlcA(b1-6)Gal
Procedure, shortened: as §1

[24] = biological target: GlcNAc(b1-2)Man(a1-3)[GlcNAc(b1-2)Man(a1-6)]Man(b1-4)GlcNAc(b1-4)GlcNAc
Procedure, shortened: as §1

[25] = biological target: GlcNAc(b1-2)[GlcNAc(b1-4)]Man(a1-3)[GlcNAc(b1-4)][GlcNAc(b1-2)[GlcNAc(b1-6)]Man(a1-6)]Man(b1-4)GlcNAc(b1-4)[Fuc(a1-6)]GlcNAc
Procedure, shortened: as §1

GlcNAc(b1-3)Gal(b1-4)Glc = biological target: GlcNAc(b1-3)Gal(b1-4)Glc
Procedure, shortened: as §1

[26] = biological target: GlcNAc(b1-3)Gal(b1-4)GlcNAc(b1-3)Gal(b1-4)GlcNAc(b1-2)[GlcNAc(b1-3)Gal(b1-4)GlcNAc(b1-3)Gal(b1-4)GlcNAc(b1-6)]Man(a1-6)[GlcNAc(b1-3)Gal(b1-4)GlcNAc(b1-3)Gal(b1-4)GlcNAc(b1-2)Man(a1-3)]Man(b1-4)GlcNAc(b1-4)[Fuc(a1-6)]GlcNAc
Procedure, shortened: as §1

[27] = biological target: GlcNAc(b1-3)Gal(b1-4)GlcNAc(b1-3)Gal(b1-4)GlcNAc(b1-3)Gal(b1-4)GlcNAc(b1-2)Man(a1-3)[GlcNAc(b1-3)Gal(b1-4)GlcNAc(b1-3)Gal(b1-4)GlcNAc(b1-3)Gal(b1-4)GlcNAc(b1-2)Man(a1-6)]Man(b1-4)GlcNAc(b1-4)GlcNAc
Procedure, shortened: as §1

[28] = biological target: GlcNAc(b1-3)Gal(b1-4)GlcNAc(b1-3)Gal(b1-4)GlcNAc(b1-3)Gal(b1-4)GlcNAc(b1-3)Gal(b1-4)GlcNAc(b1-2)Man(a1-3)[GlcNAc(b1-3)Gal(b1-4)GlcNAc(b1-3)Gal(b1-4)GlcNAc(b1-3)Gal(b1-4)GlcNAc(b1-3)Gal(b1-4)GlcNAc(b1-2)Man(a1-6)]Man(b1-4)GlcNAc(b1-4)[Fuc(a1-6)]GlcNAc
Procedure, shortened: as §1

[29] = biological target: GlcNAc(b1-3)[GlcNAc(b1-6)]GalNAc
Procedure, shortened: as §1

GlcNAc(b1-4)GlcNAc = biological target: GlcNAc(b1-4)GlcNAc
Procedure, shortened: as §1

[30] = biological target: GlcNAc6S(b1-3)Gal(b1-4)GlcNAc
Procedure, shortened: as §1

[31] = biological target: Man(a1-3)[Man(a1-6)]Man(a1-6)[Man(a1-2)Man(a1-3)]Man(b1-4)GlcNAc(b1-4)GlcNAc
Procedure, shortened: as §1

[32] = biological target: Neu5Ac(a2-3)Gal(b1-3)GalNAc(b1-3)Gal(a1-4)Gal(b1-4)Glc
Procedure, shortened: as §1

[33] = biological target: Neu5Ac(a2-3)Gal(b1-3)GlcNAc
Procedure, shortened: as §1

[34] = biological target: Neu5Ac(a2-3)Gal(b1-3)GlcNAc(b1-2)Man
Procedure, shortened: as §1

Neu5Ac(a2-3)Gal(b1-4)Glc = biological target: Neu5Ac(a2-3)Gal(b1-4)Glc
Procedure, shortened: as §1

[35] = biological target: Neu5Ac(a2-3)Gal(b1-4)GlcNAc(b1-2)Man(a1-3)[GlcNAc(b1-4)][Neu5Ac(a2-3)Gal(b1-4)GlcNAc(b1-2)Man(a1-6)]Man(b1-4)GlcNAc(b1-4)GlcNAc
Procedure, shortened: as §1

[36] = biological target: Neu5Ac(a2-3)Gal(b1-4)GlcNAc(b1-6)GalNAc
Procedure, shortened: as §1

[37] = biological target: Neu5Ac(a2-3)[Neu5Ac(a2-6)]GalNAc
Procedure, shortened: as §1

Neu5Ac(a2-8)Neu5Ac = biological target: Neu5Ac(a2-8)Neu5Ac
Procedure, shortened: as §1

[38] = biological target: Neu5Ac(a2-8)Neu5Ac(a2-8)Neu5Ac(a2-3)[GalNAc(b1-4)]Gal(b1-4)Glc
Procedure, shortened: as §1

[39] = biological target: Neu5Gc(a2-8)Neu5Gc(a2-6)Gal(b1-4)GlcNAc
Procedure, shortened: as §1

B1: PX9916F-bfa-443-24-443 (Bacteroides fragilis) (protein)
chain: DIRPVGSVIPQTAEEYRALLARAYLNVPNDRGLACLRSDEMLVNDNEYDRNSYGDIERWNDVSPFPGTSQFTWSNFYNVLFIANQVIESQKEITEGTPEVVNQLVGEAHLLRAYLHFVLVNLHGQPYTKSGALNSKSIPLKLDTDLEKTLGRNTVEEVYTSILSDIEHARELINKEKWETVFSYRFNVLSVDALQSRVSLYMGAWPKCLESAEAVLAKKSVLVDMNETPLALPNHFESVESITALEQVMGSSVNNAVWVPATFLALYQEGDKRLAAYFAAPDENGNRKSSKGGKREFSCTFRVGELYLNAAEAAANMDKLPHARMRLLELMRKRYTPEAYDKKENAVNVMDKNALISEILNERARELAFEGHRWFDLRRTTRPRMVKVLQGKTYILEQDDPRYTIPIPRDAIAANPGLAN
- glycan array binding signal (z-score) [1]: 3.24
- glycan array binding signal (z-score) [2]: 0.31
- glycan array binding signal (z-score) [3]: -0.372
- glycan array binding signal (z-score) [4]: -0.338
- glycan array binding signal (z-score) [5]: 0.848
- glycan array binding signal (z-score) [6]: 8.18
- glycan array binding signal (z-score) [7]: 8.54
- glycan array binding signal (z-score) [8]: 2.44
- glycan array binding signal (z-score) [9]: 0.212
- glycan array binding signal (z-score) [10]: 2.91
- glycan array binding signal (z-score) [11]: 3.87
- glycan array binding signal (z-score) [12]: 0.001
- glycan array binding signal (z-score) [13]: 0.251
- glycan array binding signal (z-score) (Fuc(a1-4)GlcNAc): 1.76
- glycan array binding signal (z-score) [14]: -0.056
- glycan array binding signal (z-score) (Gal(a1-3)GalNAc): -0.469
- glycan array binding signal (z-score) (Gal(a1-4)GlcNAc): -0.265
- glycan array binding signal (z-score) (Gal(b1-2)Gal): 0.596
- glycan array binding signal (z-score) [15]: 0.347
- glycan array binding signal (z-score) [16]: 1.79
- glycan array binding signal (z-score) [17]: -0.126
- glycan array binding signal (z-score) [18]: 0
- glycan array binding signal (z-score) (Gal(b1-4)Glc6S): 0.038
- glycan array binding signal (z-score) (Gal(b1-4)GlcNAc(b1-2)Man): 2.63
- glycan array binding signal (z-score) [19]: -0.479
- glycan array binding signal (z-score) [20]: -0.78
- glycan array binding signal (z-score) [21]: 0.44
- glycan array binding signal (z-score) [22]: 2.81
- glycan array binding signal (z-score) [23]: 0.078
- glycan array binding signal (z-score) (GalNAc(b1-4)GlcNAc6S): 0.581
- glycan array binding signal (z-score) (GlcA(b1-6)Gal): 2.71
- glycan array binding signal (z-score) [24]: -0.266
- glycan array binding signal (z-score) [25]: -1.61
- glycan array binding signal (z-score) (GlcNAc(b1-3)Gal(b1-4)Glc): -0.475
- glycan array binding signal (z-score) [26]: -0.316
- glycan array binding signal (z-score) [27]: 2.55
- glycan array binding signal (z-score) [28]: -0.064
- glycan array binding signal (z-score) [29]: -0.249
- glycan array binding signal (z-score) (GlcNAc(b1-4)GlcNAc): 0.138
- glycan array binding signal (z-score) [30]: 0.017
- glycan array binding signal (z-score) [31]: 1.23
- glycan array binding signal (z-score) [32]: 0.297
- glycan array binding signal (z-score) [33]: -0.376
- glycan array binding signal (z-score) [34]: 4.28
- glycan array binding signal (z-score) (Neu5Ac(a2-3)Gal(b1-4)Glc): 0.058
- glycan array binding signal (z-score) [35]: -1.31
- glycan array binding signal (z-score) [36]: -0.155
- glycan array binding signal (z-score) [37]: -0.772
- glycan array binding signal (z-score) (Neu5Ac(a2-8)Neu5Ac): 1.37
- glycan array binding signal (z-score) [38]: -0.695
- glycan array binding signal (z-score) [39]: -0.576
